Compound activity as filed in PubChem.
Tau FP inhib: tau fibrillization inhibition (FP). K18 P301L tau heparin fibrillization, Alexa594 FP, 6 h. Potency, µM (doses to about 57.7 µM), for inactives: at the top dose activity, negative = inhibition, actives largely listed as inhibitors. 280,000 compounds, 0.39% hits. AID 1468; note: potency is the fitted concentration of half-maximal effect; nearly all actives have a fitted effect of over 55% in size
Target sequence (P10636 561-689 P618L limits assumed): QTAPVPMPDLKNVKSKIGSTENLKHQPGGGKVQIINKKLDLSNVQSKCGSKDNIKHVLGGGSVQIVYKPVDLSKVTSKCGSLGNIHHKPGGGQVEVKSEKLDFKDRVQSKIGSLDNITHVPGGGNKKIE
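Recombinant K18 P301L […], labeled with Alexa 594 at 0.24 uM over 15 uM unlabeled; heparin inducer 20 uM final; 37 C, 6 hr; FP endpoint.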
FBPA coupling cs: counter-screen for Giardia aldolase inhibitors: coupling enzyme system | coupling enzyme system counterscreen, AmpLite Red fluorescence | 290,000 compounds, 0.67% hits | activity change, negative = inhibition, % at 58.2 µM, hits read low; in the data active = activity change below about -30%
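First, compound is pin-transferred into glyceraldehyde-3-phosphate coupling-enzyme reagent at 57.5 uM final and held 10 min at RT. Next, substrate, coupling system and AmpLite Red are added. After 20 min RT, fluorescence (525/598 nm) is read.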
Tau fibril ThT: blocks human tau fibril formation measured by thioflavin T. AID 1460. P10636. recombinant tau K18 P301L, heparin-induced fibrillization, ThT fluorescence. 270,000 compounds, 2.1% hits. Potency, µM (series often up to 57.4 µM), for the others: at the highest dose activity, negative = inhibition, usual class: inhibitors; note: potency is the fitted concentration of half-maximal effect; nearly all actives have a fitted effect of over 55% in size
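Recombinant human tau K18 fragment […] carrying P301L, 15 uM unlabeled plus 0.24 uM Alexa 594-labeled, was fibrillized with 20 uM heparin in 100 mM sodium acetate pH 7 for 6 hr at 37 C; 30 uM ThT fluorescence read after 1 hr.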
Tau fluor cs: counter-screen for tau fibril formation inhibitors. tau K18 P301L Alexa594 fluorescence, heparin fibrillization. AID 1463. 280,000 compounds, 0.93% hits. Potency, µM (top dose mostly 57.7 µM), without a hit: at the top dose activity change, negative = decrease; note: potency is the fitted concentration of half-maximal effect; nearly all actives have a fitted effect of over 55% in size
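Human tau K18 P301L (15 uM unlabeled, 0.24 uM Alexa 594-labeled) in 100 mM sodium acetate pH 7 with 20 uM heparin, 6 hr at 37 C. ThT 30 uM added, 1 hr ambient; Alexa 594 FP and total fluorescence read at 555/632 nm.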
Sfp PPTase inh: Sfp phosphopantetheinyl transferase inhibition. Q9F4F7. Biochemical Sfp PPTase activity, qHTS. Potency, µM, without a hit: largest response in the series, negative = inhibition, most hits filed as inhibitors. 310,000 compounds, 3.5% hits. AID 1490;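 note: the enzyme is Sfp with the accession as filed and its product quenches rhodamine fluorescence; potency is the fitted concentration of half-maximal effect; 0% = enzyme reaction without inhibitor and -100% = no enzyme wells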
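After 15 min at room temperature with compound, 15 nM Sfp received 5 uM rhodamine-CoA plus 12.5 uM BHQ-2-ybbR (50 mM Hepes pH 7.6, 10 mM MgCl2). Rate came from the fluorescence difference over 30 min, ex 525/em 598 nm.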
Numbers without * were called inactive; ? = inconclusive; / = no result given; [ ] = dose if it differs, or a comment. Compounds with a hit are over-represented: about 5.2% of the library has one in this group of screens. Unless noted, calls come from the whole dose curve; as a rule, active = well fitted curve in the direction sought with a large enough effect; inconclusive = small, poorly fitted or top-dose-only effect, or another doubt; inactive = no such curve, though single readings can be large; an effect the other way counts as inactive or inconclusive. Unless noted, % is set by controls: 0 for no effect and ±100 for the full control effect.

SMILES	Tau FP inhib	FBPA coupling cs	Tau fibril ThT	Tau fluor cs	Sfp PPTase inh
CC(=O)c1ccc(NC(=O)Cn2c(=O)c3cccn3c3ccccc32)cc1	?	/	-8%	?	/
CC(C)c1ccc(-c2nnc3n(CCc4ccccc4)c(=O)c4ccccc4n23)cc1	0%	/	-1%	-4%	/
CC[n+]1c(C=C2C=C(C)OC(C)=C2)sc2ccccc21	1%	0	25µM*	2%	1%
CC(C)(C)c1ccc(C(=O)NCC(c2cccs2)S(=O)(=O)c2ccccc2)cc1 (stereo not drawn)	?	/	-10%	-17%	/
Cc1ccc(C)c(NC(=O)c2cnc3sc(N4CCOCC4)nn3c2=O)c1	7%	/	0%	5%	/
Cc1cc(NCc2ccccc2)nc(-c2ccccc2O)n1	?	-1	?	13µM*[quencher]	-4%
CCn1c2ccccc2c2cc(NC(=O)CSc3nnc(-c4ccc(OC)c(OC)c4)n3N)ccc21	13%	-2	?	?	13%
COCCN1CCc2nc(SCC(=O)Nc3ccc(Br)cc3)[nH]c(=O)c2C1	-4%	/	-4%	-7%	/
Cc1cc(C)nc(SCc2nnc(SCC(=O)Nc3ccccc3C)n2Cc2ccco2)n1	-7%	1	-3%	-7%	50µM*
O=C1CN(c2ccccc2)C(=S)N1C(=O)c1ccccc1	/	5	/	/	50µM*
CC[C@@H](c1ccccc1)n1c(=O)n2n(c1=O)[C@H]1[C@H](O)[C@H]3O[C@@H]3/C(=N/OCc3ccccc3)[C@@H]1CC2	-8%[11.6 µM]	3	-6%[11.5 µM]	-4%[11.6 µM]	1%
Cc1ccccc1-n1c(-c2ccncc2)n[nH]c1=S	-5%	4	-10%	-9%	?
O=C(CSc1ncccc1-c1nc2ccccc2[nH]1)NCc1ccco1	?	-1	?	-21%	40µM*
Cc1nc(NCc2ccccc2)c2nc(-c3ccccc3)n(CCN3CCCCC3)c2n1	5%	4	-14%	-13%	9%
O=S(=O)(c1ccc(-c2cc(C(F)(F)F)on2)s1)N1CCN(c2cccc(Cl)c2)CC1	-3%	/	10%	1%	/
NC(=O)c1ccc2nc(-c3ccc(Oc4ccc(Cl)cc4)cc3)[nH]c2c1	/	-5	/	/	-16%
CCN(CC)c1ccc(/C=C(\C#N)C(N)=S)cc1	-2%	2	4.5µM*	?	?
CCOc1ccccc1CNC(=O)CN1C(=O)c2cccnc2Oc2ccc(C)cc21	-5%	/	-9%	-3%	/
COc1cc(-c2ccno2)ccc1S(=O)(=O)N1CCN(c2ccc(C(C)=O)cc2)CC1	-2%	/	?	-22%	/
CCN(Cc1ccccc1)c1ccc(N=Nc2nn(C)c(C)c2[N+](=O)[O-])cc1	?	1	10µM*	?	-6%
CCCC[n+]1ccn(-c2nc3ccccc3nc2[N-]S(=O)(=O)c2cccs2)c1	-20%	-13	?	-13%	35µM*
CCCN1CCN(CC(O)COC(c2ccc(OC)cc2)c2ccc(OC)cc2)CC1 (stereo not drawn)	/	-2	/	/	45µM*
Cc1cc(C)cc(NC(=O)CN(C)S(=O)(=O)c2ccc3[nH]c4c(c3c2)CCCC4)c1	-9%	/	-7%	4.5µM*[quencher]	/
CCOC(=O)COc1ccc2ccccc2c1/C=C/[N+](=O)[O-]	0%	-13	?	5%	20µM*
O=C(Nc1cc(Br)c(O)c(Br)c1)c1cccc(NC(=O)c2ccco2)c1	/	5	/	/	?
SMILES	Tau FP inhib	FBPA coupling cs	Tau fibril ThT	Tau fluor cs	Sfp PPTase inh
O=C1NC(=S)N/C1=C/c1cc([N+](=O)[O-])ccc1O	-1%	11	16µM*	-20%	?
COc1cc(/C=N/N(C)c2ccccc2)ccc1O	10%	-2	13µM*	?	-9%
NS(=O)(=O)c1ccc(NC(CNS(=O)(=O)c2ccccc2)c2ccccc2)cc1 (stereo not drawn)	-3%	3	3%	-18%	29%
Cc1ccc(SCc2nc3ccccc3n2CC(=O)Nc2ccccc2)cc1	11%	1	-12%	-24%	50µM*
CC(C(=O)N1CCCCC1)N1C(=O)c2ccccc2C1=O (stereo not drawn)	2%	-1	-5%	0%	10%
CCN(CC)C(C)CN1c2ccccc2Sc2ccccc21 (stereo not drawn)	11%	-3	?	20µM*[quencher]	-17%
O=C(c1ccc(Nc2nccc(-c3cc4ccccc4s3)n2)cc1)N1CCC(N2CCCC2)CC1	/	1	/	/	?
CC1=C(C#N)C(=O)N(C2CCS(=O)(=O)C2)C(=O)/C1=C\c1ccco1 (stereo not drawn)	?	-31*	/	?	45µM*
COc1ccc(NC(=O)c2ccc(CNS(=O)(=O)c3ccc4c(c3)C(C)(C)C(=O)N4C)cc2)cc1	-1%	/	-11%	-20%	/
O=C(Nc1nc(N2C(=O)c3ccccc3C2=O)n(-c2ccccc2)n1)c1ccccc1	-1%	0	-8%	-1%	0.89µM*
c1ccc(CN(CCN(Cc2ccccn2)Cc2ccccn2)Cc2ccccn2)nc1	-14%	/	?	-15%	25%
CCCC(C(=O)O)n1c(O)c(C=C2N=c3ccccc3=N2)sc1=S (stereo not drawn)	-2%	2	?	-11%	-13%
CCOc1ccc2nc(NC(=O)Nc3ccccc3)sc2c1	-8%	3	?	?	6%
NCCNc1cccc2ccccc12	/	/	/	/	71µM*
O=S(=O)(Nc1nc2ccccc2nc1-[n+]1cccc(N=C([O-])c2ccc(Cl)cc2)c1)c1ccccc1	-6%	0	16µM*	?	4%
CCOC(=O)c1c(N)sc(C(O)(C(F)(F)F)C(F)(F)F)c1-c1ccc(Cl)cc1	3%	-1	?	25µM*[quencher]	23%
CCN1CC2=C(OC(N)=C(C#N)C2c2cccs2)/C(=C/c2cccs2)C1 (stereo not drawn)	-6%	-5	16µM*	-25%	-8%
COCCNC(=O)c1ccc2c(=O)n(CCCN3CCCC3=O)c(=S)[nH]c2c1	-4%	2	-4%	-6%	50µM*
CCn1c(N)c(C(=O)NCc2ccco2)sc1=S	5%	-10	-10%	-8%	22µM*
COc1cc(/C=N/NC(=Nc2ccc(C)cc2)c2nc3ccccc3s2)ccc1O	16%	2	?	11µM*[quencher]	-15%
CCN1CCN(C2=C(NS(=O)(=O)c3ccc(NC(C)=O)cc3)C(=O)c3ccccc3C2=O)CC1	/	/	/	/	-1%
C=C(C)CNC(=S)N/N=C(\C)c1ccc(-n2ccnc2)cc1	-2%	3	-14%	-12%	6%
CCNC(=S)Nc1cc(OCC)c(N2CCOCC2)cc1OCC	-3%	-7	-6%	-7%	-3%
Cc1ccc(-n2nc(-c3cccnc3)cc2C(=O)N2CCOCC2)c(C)c1	-4%	-8	-16%	-13%	-3%
O=C(NNc1nc2c(F)cc(F)cc2s1)C1COc2ccccc2O1 (stereo not drawn)	0%	1	-8%	-6%	12%
CCc1ccc2oc(-c3cccc(NC(=O)c4ccc(N5CCC(C)CC5)c([N+](=O)[O-])c4)c3)nc2c1	-22%	/	?	-18%	/
Nc1nc(=S)c2ncn(C3CCCC3)c2[nH]1	2%	-2	-10%	-12%	13µM*
